From the supplement of paper PMC3334620
The full ranking holds about 33,000 sequences; the median of “E-score (-0.5 to 0.5)” is about -0.0034, and the highest 2% start at about 0.25. This excerpt belongs to a sample that is enriched for the highest values.

target: T1, Yap3 (UniProt P38749); assay: PBM E-score (8-mer binding enrichment) (E-score (-0.5 to 0.5)); higher = stronger / more preferred TF binding; conditions: protein concentration: 100 nM; construct: GST-full length
T1 sequence: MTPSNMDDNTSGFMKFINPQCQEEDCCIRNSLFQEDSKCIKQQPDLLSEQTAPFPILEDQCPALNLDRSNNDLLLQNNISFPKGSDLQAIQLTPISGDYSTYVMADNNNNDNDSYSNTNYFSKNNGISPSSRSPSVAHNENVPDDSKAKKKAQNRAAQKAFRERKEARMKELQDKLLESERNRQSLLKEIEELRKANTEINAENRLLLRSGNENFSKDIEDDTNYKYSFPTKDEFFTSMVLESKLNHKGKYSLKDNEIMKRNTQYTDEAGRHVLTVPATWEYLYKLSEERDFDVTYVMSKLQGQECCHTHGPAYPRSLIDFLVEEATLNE
Description: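 Universal 'all 10-mer' protein binding microarrays (Agilent AMADID 015681) probed with GST-tagged S. cerevisiae TFs (full-length or DBD) made by in vitro transcription/translation (PURExpress), about 100-200 nM. Bound TF was detected with fluorescent anti-GST. Each ungapped 8-mer (which stands for itself and its reverse complement) is scored by the PBM enrichment score (E-score), a modified Wilcoxon-Mann-Whitney statistic from -0.5 to +0.5, computed with the Universal PBM Analysis Suite. Scale: above 0.35 generally sequence-specific binding.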

Row | Sequence | PBM E-score
1 | GAGCCACA | -0.104
2 | AAATATGT | 0.286
3 | AATAGATA | 0.267
4 | ATATAGTA | 0.264
5 | CCTACTAC | -0.17
6 | TATATGAA | 0.203
7 | CGATGGGC | -0.18
8 | GCCCAGCA | -0.301
9 | CACATTAC | 0.276
10 | ACGTATTA | 0.282
11 | ATCCAACC | 0.00913
12 | ACGTAAGA | 0.23
13 | ACTAATCT | 0.00634
14 | CACGAAAA | 0.176
15 | CTGGTCTA | -0.0194
16 | CAAATAAA | 0.197
17 | AATAATCC | 0.109
18 | ATCGCTGG | -0.223
19 | ATTCGTTA | 0.25
20 | CACTATAA | -0.00697
21 | CCCCATCC | -0.233
22 | ACGCGCAC | -0.015
23 | CCGCGCGG | 0.293
24 | GCGGCTCA | 0.0715
25 | AGTGCGGC | -0.165

Row | Sequence | PBM E-score
26 | TCTGCTAA | 0.0116
27 | ACCAATTA | 0.274
28 | TATAATCA | 0.265
29 | AACGGAAT | 0.262
30 | CGTACAAA | 0.108
31 | GTATAAAC | 0.206
32 | CTCTATCC | -0.00886
33 | ACGGCAAT | 0.285
34 | ATGGATAG | 0.0546
35 | AAAATAAC | 0.0743
36 | CAATCAAC | 0.217
37 | AACGTAAC | 0.201
38 | GTGTGATA | 0.203
39 | AATTACCA | 0.256
40 | ATACATTA | 0.266
41 | ACCTCTGG | -0.158
42 | CTATATAG | 0.121
43 | AGGGAGTC | -0.235
44 | CATAAAAC | 0.0691
45 | ATGCGCCG | 0.00281
46 | ATAGTAAA | 0.238
47 | AGACGCCG | -0.0447
48 | CAAACTAA | 0.25
49 | ACGTCAGC | 0.0264
50 | TAATTAGA | 0.291

Row | Sequence | PBM E-score
51 | ACCCCCAT | -0.246
52 | ATTGGTAA | 0.304
53 | CGCTATCC | 0.0718
54 | AGTACGAA | 0.245
55 | GCAATATA | 0.216
56 | TCGATGCA | -0.0467
57 | CCAAGACG | -0.148
58 | ACCAAGAC | 0.175
59 | CCGCGCGC | 0.0469
60 | CAACCGCA | 0.00088
61 | CATTTGAC | 0.0765
62 | CAAAACGA | 0.133
63 | AAATATTC | 0.162
64 | CGGATGAA | 0.265
65 | GTACAAGA | 0.0226
66 | ACAACCAG | 0.0808
67 | ACAGACGC | -0.168
68 | CTGTAAGA | -0.0157
69 | CAACGATA | 0.0838
70 | AGGTTACA | -0.0016
71 | AGAACTGC | -0.131
72 | TACTAAGA | 0.242
73 | ATAATCAA | 0.139
74 | AACGCGAG | 0.126
75 | GAACAAAC | 0.227

Row | Sequence | PBM E-score
76 | CCTTATTA | 0.33
77 | AGAATGCG | 0.0426
78 | ATTACGGG | 0.0809
79 | AAGGTAAC | 0.121
80 | AGATTTGG | -0.12
81 | AAATAAGT | 0.145
82 | ACCTCTCC | -0.165
83 | AACGAACA | 0.259
84 | GACAAATA | 0.299
85 | AATCGCTA | -0.00025
86 | ACACTCGT | 0.00445
87 | ATTATTAC | 0.269
88 | TATGGCCA | 0.0682
89 | ATTGAATA | 0.256
90 | GTACAAAA | 0.233
91 | CACCCATG | -0.014
92 | CTCTCGGA | 0.00281
93 | CCGCGGCA | 0.135
94 | CTGTATGC | -0.0877
95 | ACGAAAAG | 0.153
96 | AGGCTAGG | -0.199
97 | AGAGGAAG | -0.0758
98 | CAAGAAAC | 0.197
99 | CCTAATAC | 0.122
100 | CACAGTAG | 0.0618

Row | Sequence | PBM E-score
101 | ACACTTGC | 0.0282
102 | ACTACACG | 0.0255
103 | AGGAATAA | 0.156
104 | AAGAATCC | -0.111
105 | GACAAGTA | -0.00588
106 | ACCTAGGG | -0.0254
107 | CCGCGCTA | 0.137
108 | ATGCGCAT | 0.315
109 | AAACATAT | 0.305
110 | CGGCATTA | 0.21
111 | AAGAAATT | 0.199
112 | AAAAAATG | 0.209
113 | TGTAATAA | 0.242
114 | AATGTGAT | 0.232
115 | TAAATGAA | 0.117
116 | GTGAACAC | -0.156
117 | GTCATCCA | 0.0539
118 | AACAATTG | -0.0238
119 | GGATCAAA | 0.111
120 | ATTACGTC | 0.33
121 | TTCAAAAA | 0.0865
122 | ATTACACG | 0.0795
123 | AGGGGTTG | -0.134
124 | TAGTGGGA | -0.0516
125 | AGAGAACA | 0.206

Row | Sequence | PBM E-score
126 | TATCTCAA | 0.256
127 | ACTCTAAG | -0.0616
128 | AAGTGGAC | -0.033
129 | ATGACAAC | 0.189
130 | CTCATTCC | 0.139
131 | ACTTTACA | 0.052
132 | ACCCTGCA | 0.122
133 | CTAATCAG | 0.0826
134 | CCTCAAGG | -0.145
135 | ATTACGAA | 0.329
136 | GCGAATCA | 0.173
137 | AAACCCTT | 0.0938
138 | TCATATAA | 0.203
139 | ATTGTTAG | 0.153
140 | AATGATAA | 0.177
141 | AATGTTGA | 0.0691
142 | ACTTCATC | 0.0677
143 | ACCATATG | 0.122
144 | GATATTCC | 0.12
145 | ATAAAGTG | 0.271
146 | AGGTAATA | 0.294
147 | CGCGTCGA | 0.0342
148 | ACCATAAG | -0.0758
149 | TAAAGTGA | 0.263
150 | CTCTAAAC | 0.167

Row | Sequence | PBM E-score
151 | GTGTATTA | 0.338
152 | ACATTTCG | 0.0557
153 | AAATAAAA | 0.224
154 | CAGTAAGC | 0.0593
155 | CATATTAG | 0.184
156 | AATATTAT | 0.333
157 | GCTGGCTA | -0.196
158 | GGAGCCTA | -0.0407
159 | AGTCGACT | 0.277
160 | GGTCGCCA | -0.186
161 | AATTCGCT | 0.289
162 | GGAATTTA | 0.173
163 | GTGTGAAA | 0.133
164 | ACAAGAAA | 0.268
165 | TCTGGCCA | -0.0631
166 | CCCTGTCC | -0.276
167 | AATGGAAT | 0.275
168 | CCCCGCCA | 0.0511
169 | GAAATACA | 0.0912
170 | ATTTTCTC | 0.0752
171 | TGTATAAA | 0.211
172 | ACAAAAAA | 0.234
